Screening results (PubChem BioAssay)
PAX8 inh HTS – PAX8 transcriptional activity inhibition; inhibition, % at 12.6 µM; 1.2% of 360,000 active; RMG-I TPO-luciferase reporter, SteadyGlo, 24 h;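 active means mean replicate inhibition at least 60% with every replicate also reaching 60%; inconclusive means only one of the two criteria is met; inactive means mean below 60% and not all replicates reaching 60%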;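 further: luciferase light reporting Pax8 driven TPO promoter activity; plate controls were median of neutral control wells for no effect and mitoxantrone controls for full effect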
Peg3 promoter – Peg3 promoter activity inhibition; HeLa PEG-Prom luciferase reporter, luminescence, overnight; inhibition, % at 20 µM; 1.7% of 360,000 active; AID 588405;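 active means inhibition of at least 50% at 20 µM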
TRPM1 prom inh – MITF TRPM1 promoter inhibition in SK-MEL-5 cells. AID 488899. inhibition, % at 12.5 µM. 0.83% of 330,000 active. SK-MEL-5 TRPM1 promoter luciferase, 24 h;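 active means mean inhibition across replicates of 60% or more, whatever share of single replicates reaches that level; inconclusive means some that reach 60%, reason not given; inactive means mean inhibition across replicates below 60%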
EBV LMP1 NFkB – inhibitors of Epstein-Barr LMP1-induced NF-kappaB reporter; LMP1-induced NF-kappaB luciferase reporter cells, luminescence; inhibition, % at 12.5 µM; 0.69% of 350,000 active; AID 504558; in the data active means inhibition above about 41%; inconclusive means no clear call, values can overlap the other calls;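 further: 0% = neutral control wells and 100% = reference inhibitor control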
Shn3 3UTR inh – Schnurri-3 reporter inhibition in Clone20 osteoblasts; inhibition, % at 12.5 µM; Clone20 osteoblast Shn3 3'UTR firefly luciferase, 24 h; AID 588674; 0.52% of 360,000 active;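 active means mean inhibition of at least 75% with every replicate also reaching 75%; inconclusive means mean inhibition at least 75% but some replicate below; inactive means mean inhibition below 75%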;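 further: 0% = median of neutral control wells and 100% = pilot-screen positive control compound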
HIF-2a inh – inhibitors of HIF-2a; 786-0 RCC cells HIF-2a reporter, luciferase luminescence, overnight; inhibition, % at 18.8 µM; 0.72% of 360,000 active; AID 624352;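 active means inhibition of the luminescence signal of 40% or more relative to plate controls, in a single-dose primary screen at 18.75 µM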
* marks the source's active call; other numbers are inactive results; ? = inconclusive; / = no result shown; ! = not confirmed by another sample. Compounds with a hit are over-represented: about 2.8% of the library has one in this group of screens.

SMILES | PAX8 inh HTS | Peg3 promoter | TRPM1 prom inh | EBV LMP1 NFkB | Shn3 3UTR inh | HIF-2a inh
Cc1ccc(S(=O)(=O)N(C)C[C@@H]2Oc3cc(C#Cc4ccncc4)ccc3S(=O)(=O)N([C@H](C)CO)C[C@@H]2C)cc1 | 77.9* | / | / | / | / | /
C[C@@H]1CN([C@@H](C)CO)C(=O)c2cccc(NS(=O)(=O)c3ccccc3)c2O[C@@H]1CN(C)C | -13.4 | / | / | / | / | /
c1ccc(N2CCN(Cc3ccnc4ccccc34)CC2)cc1 | / | -2.4 | 12.0 | 14.9 | 26.9 | 1.2
COc1cccc(/C=N/NC(=O)c2ccc3nc[nH]c3c2)c1O | -66.3 | -0.3 | 5.3 | 14.0 | 16.2 | 1.9
COCC(=O)Nc1ccc2c(c1)C(=O)N(C)C[C@@H](OC)[C@@H](C)CN(C(=O)c1cccnc1)[C@H](C)CO2 | 16.4 | / | / | / | / | /
COc1ccc(S(=O)(=O)Nc2ccc3c(c2)C(=O)N([C@H](C)CO)C[C@@H](C)[C@H](CN(C)S(=O)(=O)c2cn(C)cn2)OCCCC[C@@H](C)O3)cc1 | 4.1 | / | / | / | / | /
O=C1Nc2cc(C(=O)NCCCN3CCCC3)ccc2S/C1=C/c1cccc(Cl)c1 | 12.7 | 99.3* | / | -38.4 | 2.6 | -7.6
COc1ccccc1N1CCN(C(=O)c2ccc3nc(-c4ccco4)c(-c4ccco4)nc3c2)CC1 | 36.9 | 51.7* | 7.5 | 8.2 | 24.0 | -0.5
CCC(=O)N1CCN(c2ccc(Cl)cc2NC(=O)c2cccc([N+](=O)[O-])c2)CC1 | 20.5 | 5.7 | 20.3 | -6.5 | -4.3 | 7.4
COc1ccc(Sc2ccc(-c3nc4cnccn4c3NC3CCCCC3)cc2OC)cc1 | -8.7 | 63.5* | -0.1 | -13.1 | 55.6 | 14.9
O=[N+]([O-])c1ccc2nc(NN=Cc3ccc(O)cc3)sc2c1 | 2.0 | 72.2* | 20.9 | -9.5 | 15.8 | -192.7
CSc1ncc(Cl)c(C(=O)Nc2ccc(NC(C)=O)cc2)n1 | 1.5 | -3.9 | -14.1 | -3.6 | -76.6 | -5.2
CO[C@@H]1CN(C)C(=O)c2ccc(NC(=O)C3CCC3)cc2OC[C@@H](C)N(C)C[C@@H]1C | -9.7 | / | / | / | / | /
CCCNC(=O)N1C[C@@H]2[C@H](c3ccccc31)[C@H](CO)N2C(=O)c1ccccc1 | -19.9 | / | / | / | / | /
CCOC(=O)COc1ccc(S(=O)(=O)Nc2ccc3c(c2)OCCO3)cc1 | / | 2.5 | 3.3 | 5.2 | 3.9 | 16.8
O=C(C[n+]1ccccc1)c1ccc(-c2ccccc2)cc1 | 12.1 | -8.0 | 5.6 | 9.2 | -30.1 | 9.2
COc1ccc(CC(=O)OCC(=O)N2CCN(S(=O)(=O)c3ccc(C)cc3C)CC2)cc1 | -10.0 | 2.0 | -1.0 | 69.1* | -16.3 | 4.3
CC(=O)Nc1ccc(N(CC(O)Cn2c3ccccc3c3ccccc32)S(=O)(=O)c2ccc(C)cc2)cc1 (stereo not given) | 30.9 | 60.5* | 10.5 | -8.1 | 29.1 | -0.3
O=C(N/N=C/c1ccncc1)c1ccccc1 | / | -16.5 | -2.6 | -1.3 | -13.7 | -26.1
COc1ccccc1C#Cc1ccc([C@H]2[C@H](C#N)N(C(=O)C3CCCC3)[C@H]2CO)cc1 | 107.5* | / | / | / | / | /
O=C1c2ccccc2C(=O)N1CSc1nnc(Nc2ccccc2F)s1 | 77.6* | -25.7 | -15.0 | -20.1 | 0.0 | -87.6
COc1cc(C=c2c3ccccc3n3c2cc(-c2ccccc2)[n+]3C)cc(OC)c1OC | 92.6* | 38.1 | 64.6* | 7.0 | 0.0 | -22.3
COc1ccc2nc(C)cc(Sc3nc4ccccc4s3)c2c1 | 69.0* | 67.3* | 3.8 | 29.5 | 76.1 | 33.0
CCCN1[C@@H]2c3ccc(-c4ccc(C(=O)N(C)C)cc4)c(=O)n3C[C@@H]2[C@@H](CO)[C@@H]1C(=O)NCC | -7.2 | / | / | / | / | /
Cc1cc(C)n(-c2cc(-n3nc(C)cc3C)ncn2)n1 | / | -8.9 | -6.5 | -7.0 | 96.2* | -8.2
SMILES | PAX8 inh HTS | Peg3 promoter | TRPM1 prom inh | EBV LMP1 NFkB | Shn3 3UTR inh | HIF-2a inh
O=C(Nc1ccc(Oc2ccc(Cl)cc2)c(Cl)c1)c1cc(I)cc(I)c1O | 1.3 | 82.2* | 4.8 | -2.5 | 2.9 | -33.6
COc1cccc(/C=N/Nc2nc(Nc3ccc([N+](=O)[O-])cc3)nc(N3CCCC3)n2)c1O | 95.1* | 62.2* | 10.7 | 2.8 | 88.7* | -0.4
CCCNC(=O)c1cc2c(c(-c3cccc(-c4cccc(F)c4)c3)n1)[C@@H](CCO)N([S@](=O)C(C)(C)C)C2 | 12.6 | / | / | / | / | /
Cc1cccc(NC(=O)C23CCC(C)(C(=O)O2)C3(C)C)c1 (stereo not given) | 16.4 | 16.8 | 1.1 | -1.5 | -20.5 | 10.2
O=C(C[C@@H]1CC[C@@H](NC(=O)c2ccncc2)[C@@H](CO)O1)NCc1ccncn1 | -11.0 | / | / | / | / | /
CC(C)c1cn(CC[C@H]2CC[C@H](NS(=O)(=O)Cc3ccccc3)[C@H](CO)O2)nn1 | -2.9 | / | / | / | / | /
C[C@H](CO)N1C[C@H](C)[C@H](CN(C)S(C)(=O)=O)OCCCC[C@H](C)Oc2ccc(NC(=O)CCC(F)(F)F)cc2C1=O | 3.3 | / | / | / | / | /
COC(=O)C1=C(C)N(Cc2ccccc2)C(=NCCc2cccnc2)N[C@H]1c1ccc(Br)cc1 | / | 93.8* | 78.0* | 3.7 | -84.9 | -12.4
COc1ccccc1-c1sc2cc3c(cc2c1-c1ccc(OCCN2CCOCC2)cc1)OCO3 | / | 11.4 | -3.0 | 5.6 | 6.6 | 7.8
O=c1[nH]c(C2CCCN(S(=O)(=O)c3cccc(Cl)c3)C2)nc2c1nnn2Cc1ccc2c(c1)OCCO2 (stereo not given) | 3.9 | 51.0* | -15.2 | -0.8 | -2.9 | 23.1
COCC(=O)N1C[C@H]2[C@@H](c3ccccc31)[C@H](CO)N2C(=O)C1CC1 | 1.0 | / | / | / | / | /
C[C@@H]1CCCCO[C@@H](CN(C)Cc2ccc(Cl)c(Cl)c2)[C@@H](C)CN([C@H](C)CO)C(=O)c2cc(NC(=O)Nc3ccc(C(F)(F)F)cc3)ccc2O1 | 59.2 | / | / | / | / | /
C[C@@H]1CN([C@H](C)CO)C(=O)c2cc(NC(=O)Nc3ccc(F)cc3)ccc2O[C@@H](C)CCCCO[C@H]1CN(C)S(=O)(=O)c1cccs1 | 68.5*! | 6.6 | / | 4.9 | 35.9 | -4.0
Oc1ccccc1-n1c(-c2ccccc2)ccc1-c1ccccc1 | -3.5 | 57.4* | 5.1 | -2.0 | 7.5 | -69.8
O=C(NCc1nc(-c2ccc(C(F)(F)F)cc2)no1)Nc1ccc(OC(F)(F)F)cc1 | 7.4 | 73.7* | -7.7 | 3.1 | 3.0 | 3.4
CC(C)Oc1ccc(C(=O)Nc2nnc(SCC(=O)N3CCOCC3)s2)cc1 | 70.4* | 37.5 | 51.4 | 70.0* | 34.5 | 47.9*
C[C@@H]1CCCCO[C@@H](CN(C)Cc2ccccc2)[C@H](C)CN([C@@H](C)CO)C(=O)c2cc(NC(=O)Nc3ccc(C(F)(F)F)cc3)ccc2O1 | 105.8* | / | / | / | / | /
Cc1ccc(S(=O)(=O)N(C)C[C@@H]2OCCCC[C@H](C)Oc3ccc(NS(=O)(=O)c4cccs4)cc3C(=O)N([C@H](C)CO)C[C@@H]2C)cc1 | 66.8* | / | / | / | / | /
Cc1ccc(S(=O)(=O)N2C[C@@H]3CCCC[C@@H]3[C@@H](C)[C@H]2c2cn(Cc3ccccc3)c3ncccc23)cc1 | ? | 16.0 | 45.5 | 26.2 | 88.8* | -9.7
C=CSc1sc(Cl)c(N2CCOCC2)c1[N+](=O)[O-] | -2.2 | 21.1 | -23.2 | 6.2 | -59.0 | 3.1
CCCCC1C(=O)N(c2ccccc2)N(c2ccccc2)C1=O | -8.7 | -13.8 | -2.4 | 10.1 | -10.9 | -0.6
N#C[C@@H]1[C@H](c2ccc(C3=CCCC3)cc2)[C@H](CO)N1C(=O)C1CCC1 | -5.2 | / | / | / | / | /
